tim10-1 inh = tim10-1 yeast growth inhibition. AID 463190. S. cerevisiae tim10-1 ts strain growth, BacTiter-Glo, 24 h. inhibition, % at 20 µM. hit rate 2.2% among 330,000;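 active means inhibition of at least 40%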;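 further: mutant grown at 25 °C; 0% = DMSO wells with yeast and 100% = wells holding no yeast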
Mdm2-MdmX inh = disrupts the human Mdm2-MdmX interaction | AID 485346 | inhibition, % at 8 µM | hit rate 3% among 330,000 | SaOS-2 split-luciferase Mdm2/MdmX complementation, luminescence;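 active means inhibition of at least 50% at 8 µM in the primary screen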
Target sequence (O15151 whole entry, looked up): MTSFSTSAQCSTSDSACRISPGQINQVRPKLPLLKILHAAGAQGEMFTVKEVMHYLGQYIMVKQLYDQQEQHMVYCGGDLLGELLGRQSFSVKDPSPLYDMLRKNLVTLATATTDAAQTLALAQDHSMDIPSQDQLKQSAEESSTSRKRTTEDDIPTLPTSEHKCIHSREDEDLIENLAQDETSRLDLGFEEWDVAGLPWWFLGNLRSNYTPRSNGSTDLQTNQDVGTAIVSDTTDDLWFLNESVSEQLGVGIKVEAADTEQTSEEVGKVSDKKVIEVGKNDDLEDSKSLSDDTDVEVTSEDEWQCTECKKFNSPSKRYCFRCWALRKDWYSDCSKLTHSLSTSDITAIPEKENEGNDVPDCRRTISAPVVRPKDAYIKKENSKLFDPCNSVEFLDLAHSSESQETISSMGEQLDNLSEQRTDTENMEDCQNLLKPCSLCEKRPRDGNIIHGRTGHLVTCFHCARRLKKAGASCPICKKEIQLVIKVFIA
Target sequence (Q00987 whole entry, looked up): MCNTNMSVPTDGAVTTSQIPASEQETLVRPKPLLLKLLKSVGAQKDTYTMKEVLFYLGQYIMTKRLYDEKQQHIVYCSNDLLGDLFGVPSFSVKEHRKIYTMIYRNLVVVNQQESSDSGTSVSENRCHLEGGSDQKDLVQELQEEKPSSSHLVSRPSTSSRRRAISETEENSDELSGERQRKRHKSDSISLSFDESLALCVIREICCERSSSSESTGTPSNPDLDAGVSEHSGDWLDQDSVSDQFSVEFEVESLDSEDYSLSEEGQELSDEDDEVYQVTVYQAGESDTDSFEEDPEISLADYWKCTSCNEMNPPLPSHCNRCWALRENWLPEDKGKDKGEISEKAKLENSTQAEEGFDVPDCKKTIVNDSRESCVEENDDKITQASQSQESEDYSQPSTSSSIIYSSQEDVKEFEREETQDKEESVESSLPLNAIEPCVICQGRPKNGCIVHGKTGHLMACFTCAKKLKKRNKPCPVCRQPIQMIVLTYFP
MPTP block = inhibitors of mitochondrial permeability transition pore; isolated mouse mitochondria, Ca2+ swelling absorbance, 30 min; inhibition, % at 10 µM; hit rate 1.4% among 360,000; AID 602449;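 active means inhibition of 50% or more, scaled per plate between neutral and stimulator controls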;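 further: 0% = DMSO wells given calcium and 100% = 1 mM EGTA wells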
tim23-1 inh = tim23-1 yeast growth inhibition; S. cerevisiae tim23-1 growth, BacTiter-Glo luminescence, 24 h; inhibition, % at 20 µM; hit rate 1.3% among 330,000; AID 463212;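 active means growth inhibition of the mutant yeast at or above 50%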;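 further: temperature-sensitive mutant grown at 25 °C; plate controls were DMSO-treated mutant yeast for no effect and medium wells lacking yeast for full effect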
TIM10 inh = growth inhibitors of TIM10 yeast strain. S. cerevisiae TIM10 strain growth, BacTiter-Glo luminescence, 24 h. inhibition, % at 10 µM. hit rate 1.4% among 330,000. AID 463195;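 active means inhibition of 40% or more at the single tested concentration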;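 further: wild-type TIM10 isogenic control strain grown at permissive 25 °C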
Mdm2-MdmX conf = confirmation of human Mdm2/MdmX interaction inhibitors; shares compounds with Mdm2-MdmX inh; hit rate 55% among 10,000; Mdm2-MdmX binding, luminescent assay; inhibition, % at 8 µM; in the data active means inhibition above about 40%
FLuc counter = full-length luciferase inhibition in Mdm2/MdmX counter-screen | SaOS-2 full-length luciferase counterscreen, luminescence | inhibition, % at 8 µM | shares compounds with Mdm2-MdmX inh | hit rate 77% among 6,200;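 active means mean inhibition at 8 µM reaching about 37%, which flags the compound as non-specific, limit read from the data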;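 further: p53-null SaOS-2 cells with luciferase driven by a doxycycline-inducible promoter; compound on cells about two nights before reading with doxycycline added after day one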
Starred values were filed as active, the others as inactive; · = no result shown. A selection: hits, their analogues and other compounds. The true share with any hit is near 6.3%.

SMILES | tim10-1 inh | Mdm2-MdmX inh | MPTP block | tim23-1 inh | TIM10 inh | Mdm2-MdmX conf | FLuc counter
COc1ccccc1CN(C)C(=O)c1cc(-c2cccs2)nc2ccccc12 | 30 | 61* | 0 | 25 | 6 | 39 | 57*
Cn1c(=O)cc(OCCCC(=O)NC2CCCC2)c2ccccc21 | 8 | 67* | -2 | -5 | 15 | 48* | 86*
Cc1ccc(C(=O)CSc2nnc(-c3ccc4[nH]c(C)c(C)c4c3)o2)cc1C | -4 | 51* | 3 | -22 | -24 | 9 | ·
COc1ccc(/C=N/Nc2cc(C)nc3ccc(OC)cc23)c(OC)c1 | -2 | 100* | 46 | -7 | -12 | 99* | 51*
O=[N+]([O-])c1ccccc1NCCNc1ncc(C(F)(F)F)cc1Cl | 18 | -68 | 6 | -1 | 7 | · | ·
COc1ccc2c(CC(=O)Nc3ccc4nc(N5CCOCC5)sc4c3)coc2c1 | · | · | 0 | · | · | · | ·
CC1=CC(=Nc2c(C)n(C)n(-c3ccccc3)c2=O)C=C(C)C1=O | 30 | 77* | 8 | 36 | 23 | 26 | ·
Cc1ccc(-n2nnnc2SCC(=O)Nc2ccc3c(c2)COC3=O)cc1C | 12 | 51* | -3 | -24 | 0 | 9 | ·
COc1cc(/C=C/c2ccc3cccc(O)c3n2)cc(OC)c1OC | 10 | 84* | 0 | 20 | 17 | 76* | 27
CC(C)(C)OC(=O)[C@H](Cc1ccccc1)NC(=O)c1nc[nH]c1C(=O)N1CCN(C(=O)OC(C)(C)C)CC1 | 2 | 74* | -1 | 7 | 11 | 27 | ·
Cc1ccc(Sc2c(C=O)c3ccccc3n2C)cc1 | 18 | 81* | 0 | 22 | -8 | 71* | 53*
COc1ccc(OC)c(N(/C(N)=N/c2nc(C)cc(C)n2)S(=O)(=O)c2ccc(NC(C)=O)cc2)c1 | -12 | 63* | 1 | -24 | -23 | 25 | 90*
COC(=O)c1cc(NC(=O)/C=C/c2ccc3c(c2)OCO3)cc(C(=O)OC)c1 | 5 | 67* | 8 | 1 | 6 | 22 | 102*
O=C(Nc1ccccc1N1CCOCC1)c1cc(-c2ccncc2)nc2ccccc12 | 35 | 55* | 0 | 31 | 19 | 38 | 82*
O=C(COC(=O)c1cccc(S(=O)(=O)N2CCCCC2)c1)NCc1cccc(Cl)c1 | · | · | -1 | · | · | · | ·
C=C1C(=O)O[C@H]2[C@H]1[C@@H](O)CC(=C)[C@@H]1CC(=O)[C@@H](C)[C@H]21 | 19 | 61* | 0 | 4 | 10 | 15 | ·
CCc1nc2c(c(=O)[nH]1)C1(CCCC1)Cc1ccccc1-2 | 8 | 13 | 0 | 18 | 11 | · | ·
CC1CN(c2ncc(/C=N/NC(=O)c3ccccc3O)s2)CC(C)O1 (centres undefined) | 12 | 8 | 0 | 3 | -7 | · | ·
O/N=C/c1ccc(-c2cc(Cl)ccc2Cl)o1 | 9 | 57* | 1 | 11 | 9 | 42* | 53*
Cc1ccc(Cn2c(=N)n(CC(=O)c3ccc([N+](=O)[O-])cc3)c3ccccc32)cc1 | 17 | 98* | 10 | -8 | 6 | 18 | ·
COc1cc(C(N)=O)cc(Br)c1OC | -8 | 59* | -2 | 11 | -6 | 2 | ·
CCc1nc2ccc(C(=O)Nc3cccc(OCC(=O)N(C)C)c3)cn2c1N(C=O)Cc1ccc(OC)cc1 | · | · | 1 | · | · | · | ·
O=C(NNC(=O)C12CC3CC(CC(C3)C1)C2)c1ccccc1O | -3 | 53* | -2 | 41 | 19 | 17 | ·
O=C(CCCN1C(=O)/C(=C/c2cccs2)SC1=S)Nc1ccccc1O | -7 | 54* | 4 | 6 | -14 | 38 | 87*
Cc1ccc(S(=O)(=O)N2CCCCC2CCNC(=O)C(=O)Nc2ccccc2F)cc1 (centres undefined) | -4 | 52* | 1 | 5 | 3 | 75* | 54*
SMILES | tim10-1 inh | Mdm2-MdmX inh | MPTP block | tim23-1 inh | TIM10 inh | Mdm2-MdmX conf | FLuc counter
CCCCNC(=O)C1C(c2ccc(C(F)(F)F)cc2)=Nc2ccccc2N1C(=O)c1ccc2nc(C)[nH]c2c1 (centres undefined) | · | · | -1 | · | · | · | ·
COc1cccc(NC(=O)CCCOc2cc(=O)n(C)c3ccccc23)c1 | -2 | 29 | -1 | 4 | -3 | · | ·
CC(C)n1nc(C(=O)Nc2nc3ccc(S(C)(=O)=O)cc3s2)c2ccccc2c1=O | -13 | 91* | 0 | -13 | -12 | 57* | 82*
O=C(NC1=NCCS1)C12CC3CC(C1)CC(C(=O)NC1=NCCS1)(C3)C2 | -11 | 32 | 0 | 4 | -5 | · | ·
O=C(C(=O)N1CCN(C(=O)OCc2ccccc2)CC1)c1cccnc1 | · | · | -2 | · | · | · | ·
O=C(N/N=C/c1ccccc1C(=O)O)c1ccc(COc2cccc3cccnc23)cc1 | 4 | 5 | -5 | 6 | 7 | · | ·
CC1(Cc2ccc(Cl)s2)C(=O)Nc2c(Cl)ccc(Cl)c21 (centres undefined) | · | · | 1 | · | · | · | ·
Cn1nnnc1Sc1ncnc2scc(-c3ccccc3Br)c12 | -3 | 70* | 0 | 15 | -5 | 67* | 25
Cc1cc2nc(C3CCCN(C(=S)Nc4ccccc4)C3)[nH]c2cc1C (centres undefined) | 3 | 51* | 3 | 19 | -3 | -13 | ·
Cc1cc(/C=N/Nc2nc(N)ncc2[N+](=O)[O-])c(C)n1-c1ccccc1F | 8 | 74* | · | -10 | 5 | 84* | 50*
Nc1nc(CCl)nc(Nc2cccc3ccccc23)n1 | 38 | 97* | 0 | 24 | 18 | 98* | 61*
Cc1ccc(S(=O)(=O)N2CCN(CC(=O)N/N=C\c3ccc(Cl)c([N+](=O)[O-])c3)CC2)cc1 | 5 | 64* | 0 | 28 | 9 | 17 | ·
Cc1cc(=O)n2nc(N3CCCC(C(=O)Nc4cccc(C)c4C)C3)sc2n1 (centres undefined) | · | · | -1 | · | · | · | ·
O=C(/C=C/c1ccccc1)NC(NC(=S)Nc1ccc(C(=O)O)cc1)C(Cl)(Cl)Cl (centres undefined) | -6 | -6 | 6 | 2 | 4 | · | ·
CCCCNC(=O)C1(C)CCN1C(=O)c1sccc1C (centres undefined) | · | · | 1 | · | · | · | ·
CC(C)Sc1nc(NCc2ccco2)c2c3c(sc2n1)COC(C)(C)C3 | 26 | -49 | -14 | 28 | 27 | · | ·
COC(=O)C1(C)CN(S(=O)(=O)c2ccc(C)cc2)c2cc(OC)ccc2C1=O (centres undefined) | 26 | -2 | 1 | 34 | 24 | · | ·
CC(=O)Nc1ccc(S(=O)(=O)NCCOc2ccc(Cl)cc2C)cc1 | 7 | 18 | 0 | 15 | 13 | · | ·
Cc1ccc(C(=O)/C=C\C(=O)c2ccc(C)cc2)cc1 | · | · | 0 | · | · | · | ·
O=C(CC12CC3CC(CC(C3)C1)C2)NC(=S)NCc1ccco1 | 17 | 64* | -1 | 29 | 27 | 28 | ·
